From PubChem BioAssay (Tox21) come the findings set out here.

SMILES strings stand for the structures. Unmarked numbers belong to inactive results. The source made the active and inactive calls. Calls follow the shape of the full dose curve.
% is scaled to controls: 0 for no effect and ±100 for the full control effect; potency is read from the fitted curve at half-maximal effect.

The target in this assay is Acetylcholinesterase (Homo sapiens) (UniProt P22303). The assay is described as follows: Acetylcholinesterase (AChE) small molecule antagonists: enzyme-based qHTS assay with human liver microsomes (AID 1347399). Also: nearly all actives have a fitted effect of over 60% in size. As to conditions: Potency: qHTS inhibition; series mostly up to 115 µM; activity change, negative = inhibition: at the top concentration. From the text: National Center for Advancing Translational Sciences [NCATS]
Acetylcholinesterase (Homo sapiens), sequence (P22303 whole entry, looked up): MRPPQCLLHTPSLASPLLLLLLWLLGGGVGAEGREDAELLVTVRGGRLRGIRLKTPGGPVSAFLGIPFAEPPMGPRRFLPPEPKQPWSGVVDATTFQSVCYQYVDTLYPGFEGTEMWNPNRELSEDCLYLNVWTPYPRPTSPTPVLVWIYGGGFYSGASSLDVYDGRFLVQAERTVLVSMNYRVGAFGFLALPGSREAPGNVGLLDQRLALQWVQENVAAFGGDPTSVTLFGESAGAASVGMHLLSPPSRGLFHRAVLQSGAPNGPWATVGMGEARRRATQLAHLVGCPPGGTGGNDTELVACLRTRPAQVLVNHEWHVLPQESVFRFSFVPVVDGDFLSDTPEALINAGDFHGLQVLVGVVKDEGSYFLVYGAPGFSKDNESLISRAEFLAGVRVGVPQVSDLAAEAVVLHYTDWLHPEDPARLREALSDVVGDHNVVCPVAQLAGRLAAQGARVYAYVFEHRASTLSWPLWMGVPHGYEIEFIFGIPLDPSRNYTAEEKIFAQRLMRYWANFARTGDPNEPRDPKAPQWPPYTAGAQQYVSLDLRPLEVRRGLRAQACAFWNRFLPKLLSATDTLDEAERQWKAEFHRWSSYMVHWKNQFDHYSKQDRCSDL
Division of Preclinical Innovation [DPI]
U.S. Environmental Protection Agency [EPA]
National Institutes of Environmental Health Sciences [NIEHS]
National Toxicology Program [NTP]
U.S. Food and Drug Administration [FDA]
Acetylcholinesterase (AChE) is the primary cholinesterase in the body that hydrolyzes a key neurotransmitter, acetylcholine. Inhibition of AChE activity can lead to neurotoxicity. The known inhibitors include organophosphorous pesticides (OP), chemical warfare agents, drugs, and various phytochemicals. Some compounds like OP compounds may need metabolic activation to be active AChE inhibitors. The cytochrome P450 (CYP) superfamily in the human microsomes is responsible for the metabolism of various endogenous and exogenous compounds.
An enzyme-based assay with the recombinant human AChE, human liver microsomes and Amplite Colormetric acetylcholinesterase assay kit (AAT Bioquest, Sunnyvale, CA) was used to evaluate compounds in the Tox21 10K library that need metabolic activation for AChE inhibition. The assay uses 5, 5-dithiobis-(2-nitrobenzoic acid) (DTNB) to quantify the thiocholine produced from the hydrolysis of acetylthiocholine by AChE.
Tox21 Assay Protocol Summary:
For the enzyme-based AChE assay with microsomes addition, a mixture of human AChE (50 mU/mL) and human liver microsomes (0.25 mg/mL, final concentration) in 3 uL/well was dispensed into black, clear-bottom 1536-well plates using a Multidrop Combi dispenser (Thermo Scientific, MA). Then, 23 nL of compound or DMSO (vehicle control) was transferred into the assay plates by a Pintool Station (Wako Automation, CA). Following compound addition, 1 uL of NADPH (0.25 mg/mL, final concentration) was transferred to the assay plate by a Flying Reagent Dispenser (Beckman Coulter, CA). The plates were incubated for 30 min at 37 C and 5% CO2, followed by the addition of 4 uL of colorimetric detection cocktail solution (DTNB, acetylthiocholine) into each well using a Flying Reagent Dispenser (Beckman Coulter, CA) and then 10 min incubation at room temperature.
(In qHTS, concentration-response curves come from the screen itself.)
Consider `O=C(O)C1C2CCC(O2)C1C(=O)O` (stereo not given), for which the Potency entry is “inactive”.

As to `Oc1cccc(-c2ccccc2)c1`, the “activity change, negative = inhibition” value is 0.161%.

With `CCOCCOC(C)=O`, the “activity change, negative = inhibition” value is 3.15%.

As for `Clc1ccc(C(Cl)(Cl)Cl)c(Cl)c1`, the “activity change, negative = inhibition” value was -1.53%.

Turning to `CC(C)C1CCC(Cc2ccc(Cl)cc2)C1(O)Cn1cncn1` (stereo not given), the “activity change, negative = inhibition” value was -0.444%.

Take `Cc1ccc(C(=O)Cl)cc1`: the “activity change, negative = inhibition” value is -0.638%.

With `CCCCCCCCCBr`, the “activity change, negative = inhibition” value was 2.19%.

`Clc1ccc(C(c2ccccc2Cl)C(Cl)(Cl)Cl)cc1` (stereo not given): the Potency result was “inactive”.

As for `O=c1[nH]c2ccccc2n1C1CCN(CCCC(c2ccc(F)cc2)c2ccc(F)cc2)CC1`, the Potency result is “inactive”.

For `CCc1ccccc1C`, the “activity change, negative = inhibition” value was 1.15%.

`CN(C)CCc1c[nH]c2ccc(O)cc12`: the “activity change, negative = inhibition” value is 0.0156%.

Take `[Cl][Sn]([c]1ccccc1)([c]1ccccc1)[c]1ccccc1`: the activity change, negative = inhibition was 0.0872% [at 23.6 µM].

For the compound `CC(C)(C)c1ccc(CSc2cnn(C(C)(C)C)c(=O)c2Cl)cc1`, the “activity change, negative = inhibition” value was 1.93%.

With `Nc1ccccc1C(=O)Oc1ccc2ccccc2c1`, the “activity change, negative = inhibition” value was -10.4%.

As to `CCCCCCCCCCCCCCCC[n+]1ccccc1`, the Potency entry was “inactive”.

As for `O=C(CCl)Nc1ccccc1`, the “activity change, negative = inhibition” value was -0.146%.

Turning to `Nc1ccc([N+](=O)[O-])cc1Cl`, the “activity change, negative = inhibition” value is 16.3%.

In the case of `CCOP(=S)(OCC)OC(Cl)C(Cl)(Cl)Cl` (stereo not given), the Potency was 28.3 µM (active).

Turning to `Cc1cc(Cl)ccc1O[C@H](C)C(=O)O`, the “activity change, negative = inhibition” value was 0.106%.

As to `CC[C@H](C)[C@H]1O[C@]2(C=C[C@@H]1C)C[C@@H]1C[C@@H](C/C=C(\C)[C@@H](O[C@H]3C[C@H](OC)[C@@H](O[C@H]4C[C@H](OC)[C@@H](O)[C@H](C)O4)[C@H](C)O3)[C@@H](C)/C=C/C=C3\CO[C@@H]4[C@H](O)C(C)=C[C@@H](C(=O)O1)[C@]34O)O2`, the “activity change, negative = inhibition” value was 1.02% [at 53 µM].

As to `O=C(CCl)C(Cl)Cl`, the “activity change, negative = inhibition” value is -0.638%.

As to `O=C/C(Cl)=C(/Cl)C(=O)O`, the Potency result is “inactive”.

As to `O=C(CCCN1CCC2(CC1)C(=O)NCN2c1ccccc1)c1ccc(F)cc1`, the “activity change, negative = inhibition” value was -0.756% [at 53 µM].

Take `Oc1ccc(I)cc1`: the “activity change, negative = inhibition” value was 0.405%.

Regarding `CCN(CC)C(=S)[S-].CCN(CC)C(=S)[S-].[Zn+2]`, the “activity change, negative = inhibition” value was -0.853%.

Take `Cl/C=C\CCl`: the “activity change, negative = inhibition” value was 3.56%.

On to `CCS(=O)(=O)c1cccnc1S(=O)(=O)NC(=O)Nc1nc(OC)cc(OC)n1`, for which the “activity change, negative = inhibition” value was 0.166%.

Take `Clc1ccc(C(c2ccc(Cl)cc2)C(Cl)(Cl)Cl)cc1`: the Potency entry was “inactive”.

Regarding `COP(=O)(CCC(=O)NCO)OC`, the “activity change, negative = inhibition” value is 0.251%.

With `CCCCCCCCCCCCCCC(Br)C(=O)O` (stereo not given), the “activity change, negative = inhibition” value was 0.417%.

In the case of `CC1(C)CC/C(=C/c2ccc(Cl)cc2)C1(O)Cn1cncn1` (stereo not given), the “activity change, negative = inhibition” value is -0.147%.

`CC(=[OH+])/C=C(/C)[O-].CC(=[OH+])/C=C(\C)[O-].CC(=[OH+])/C=C(\C)[O-].[Fe]`: the “activity change, negative = inhibition” value is 0.792%.

For `FC(Cl)(Cl)Cl`, the “activity change, negative = inhibition” value was 0.341%.

For `BrC(Br)C(Br)(Br)Br`, the “activity change, negative = inhibition” value was -0.516%.

For the compound `CC(O)C#N` (stereo not given), the “activity change, negative = inhibition” value was -7.22%.

With `ClC(Cl)=C(c1ccc(Cl)cc1)c1ccc(Cl)cc1`, the Potency result is “inactive”.

On to `COc1ccc([N+](=O)[O-])cc1O`, for which the “activity change, negative = inhibition” value was -4.53% [at 53 µM].

With `CCOP(=S)(OCC)SCS(=O)(=O)C(C)(C)C`, the Potency was 8.94 µM (active).

`Clc1ccc(Oc2ccccc2)cc1`: the “activity change, negative = inhibition” value was 1.48%.

Consider `CCOC(=O)c1ccccc1S(=O)(=O)NC(=O)Nc1nc(Cl)cc(OC)n1`, for which the “activity change, negative = inhibition” value was 0.423%.
